Screens: PubChem, Johns Hopkins Ion Channel Center
The list is not random: actives were taken first. Their share in the collection is about 1.6%.
KCNQ2 pot: enhances the rat KCNQ2 potassium channel; CHO-K1 KCNQ2, FluxOR thallium flux fluorescence; hits give high values; B-score at 10 µM; AID 2239; 0.54% of 310,000 active; O88943;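 active = fluorescence ratio B-score at least 3 SD of library B-scores, with initial fluorescence B-score within 3 of them, cut at about 5.3 in these data; same plate scores as AID 2156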;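 also: B-score of peak minus minimum over baseline fluorescence ratio after K+ and Tl+ stimulus; positive B-score means potentiation of KCNQ2 with more thallium influx and brighter signal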
Target sequence (O88943 whole entry, looked up): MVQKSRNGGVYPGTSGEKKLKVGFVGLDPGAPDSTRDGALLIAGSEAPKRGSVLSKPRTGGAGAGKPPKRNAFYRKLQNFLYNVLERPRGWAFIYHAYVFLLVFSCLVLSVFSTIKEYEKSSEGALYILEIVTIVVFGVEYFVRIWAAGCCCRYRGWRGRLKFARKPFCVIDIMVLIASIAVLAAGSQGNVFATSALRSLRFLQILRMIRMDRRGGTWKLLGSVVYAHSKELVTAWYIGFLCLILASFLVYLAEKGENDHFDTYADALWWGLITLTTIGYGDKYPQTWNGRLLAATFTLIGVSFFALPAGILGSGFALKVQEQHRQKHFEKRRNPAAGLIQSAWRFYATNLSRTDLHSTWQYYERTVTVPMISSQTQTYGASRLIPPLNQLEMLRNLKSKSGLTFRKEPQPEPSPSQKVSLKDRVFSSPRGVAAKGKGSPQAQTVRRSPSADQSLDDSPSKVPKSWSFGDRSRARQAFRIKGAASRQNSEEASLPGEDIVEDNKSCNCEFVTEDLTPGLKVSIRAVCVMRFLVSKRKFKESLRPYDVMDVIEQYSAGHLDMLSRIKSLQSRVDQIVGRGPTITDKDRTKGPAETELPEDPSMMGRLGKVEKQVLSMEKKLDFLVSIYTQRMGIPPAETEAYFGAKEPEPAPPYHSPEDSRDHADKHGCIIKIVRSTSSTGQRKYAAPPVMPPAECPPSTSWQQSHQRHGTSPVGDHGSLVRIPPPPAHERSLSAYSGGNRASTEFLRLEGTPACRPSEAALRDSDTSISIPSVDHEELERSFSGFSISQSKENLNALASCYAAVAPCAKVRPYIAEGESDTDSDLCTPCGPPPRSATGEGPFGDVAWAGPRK
KCNQ2 inh: blocks the rat KCNQ2 potassium channel. CHO-K1 KCNQ2, FluxOR thallium flux, 20 min; hits give low values. B-score at 10 µM. 1.1% of 310,000 active. AID 2156;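 active = fluorescence ratio B-score at most minus 3 library SDs, with starting brightness B-score within 2 library SDs, cut at about -5.5 in these data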
Numbers stand for hits; i = inactive; nt = no result given.

SMILES | KCNQ2 pot | KCNQ2 inh
CCC(=Nc1ccccc1O)C1=C(O)CC(c2ccccc2)CC1=O (centres undefined) | i | i
Cc1cc(C)cc(OCC(=O)NN2Cc3ccccc3C2=N)c1 | i | i
Clc1ccccc1CSc1snnc1-c1ccccc1 | i | -5.5
CCOC(=O)N1CCN(CC(=O)Nc2sc(CC)cc2C(=O)c2ccc(OC)cc2)CC1 | i | -5.9
CCc1nn(C(C)C(=O)NCc2cccc(OC)c2)c(=O)c2cc3occc3n12 (centres undefined) | nt | i
CCCCn1c(N)c(N(CC(C)C)C(=O)CCCc2nc3ccccc3c(=O)[nH]2)c(=O)[nH]c1=O | nt | i
CCCCn1c(N)c(N(CCOC)C(=O)c2ccc(COc3ccccc3)o2)c(=O)[nH]c1=O | i | i
Cc1csc(-c2cnn(-c3ccccc3)c2NC(=O)c2ccc(C(F)(F)F)cc2)n1 | i | -5.9
N=c1c2c(ncn1Cc1ccco1)Oc1ccc3ccccc3c1C2c1ccccc1 (centres undefined) | i | i
Cc1nnsc1C(=O)N1CCCC(Nc2ccc(F)c(F)c2)C1 (centres undefined) | nt | i
C(=N\Nc1nc(N2CCCCCC2)nc(N2CCCCCC2)n1)/c1ccccc1 | i | -5.8
O=C(Nc1ccccc1Cl)c1cc(S(=O)(=O)N2CCCCC2)ccc1N1CCOCC1 | nt | i
Oc1ccc(O)c(Cc2nc3ccccc3s2)c1 | i | -5.56
Cc1cc(Nc2cc(Cl)cc(Cl)c2)nc(N)n1 | i | i
Cc1ccc(-c2cc(C(=O)N(C)Cc3cnn(C)c3C)c3cc(Br)ccc3n2)cc1 | nt | i
CCOC(=O)c1cnc2ccc(C)cc2c1Sc1ccc(F)cc1 | i | -5.55
CC(C)SCCCOc1ccc(C(C)(C)C)cc1 | i | -5.8
COC(=O)CSc1nc2cc(OC)ccc2cc1C#N | i | i
COc1cccc(OCc2nnc(SCC(=O)NCc3ccco3)n2CCc2ccccc2)c1 | i | -6.8
O=C(COc1cc(O)c2c(=O)cc(-c3ccccc3)oc2c1)c1ccccc1 | i | -5.9
CCn1c(SCC(=O)NC2CCCc3ccccc32)nnc1-c1cccs1 (centres undefined) | nt | i
CN(Cc1ccccc1)S(=O)(=O)c1ccc2c(c1)CCC(=O)N2 | i | i
Cc1cc(C)nc(NC(=O)c2cc(-c3ccc(C)s3)nc3ccccc23)c1 | nt | i
CCCn1nc(C(=O)NNC(=O)c2cccc(S(=O)(=O)NC(C)C)c2)c2ccccc2c1=O | i | i
COc1cc(CC(=O)NC2CCCc3ccccc32)cc(OC)c1OC (centres undefined) | i | i
SMILES | KCNQ2 pot | KCNQ2 inh
CCOC(=O)c1cc(-c2ccccc2)nc2ccc(C)cc12 | nt | i
O=C(CSc1ncn[nH]1)N1N=C2/C(=C/c3ccccc3)CCCC2C1c1ccccc1 (centres undefined) | i | -5.7
O=C(Cn1ncc2c3ccccc3n(Cc3ccccc3)c2c1=O)NC1CCCC1 | nt | i
CCC(=O)Nc1ccc(SC#N)cc1C | i | i
CCCCC(C(=O)NC1CCCC1)N(Cc1ccco1)C(=O)Cn1nnc(-c2ccc(F)cc2)n1 (centres undefined) | i | -7.24
Cc1ccc(CNS(=O)(=O)c2cn(C)c(=O)n(C)c2=O)cc1 | nt | i
CCOC(=O)c1c(CN2CCOCC2)n(-c2ccccc2)c2cc(Br)c(OC)cc12 | nt | i
CN(CC(O)COc1ccccc1F)C1CCCCC1 (centres undefined) | i | i
COc1cc2c(cc1OC)CN(C(=O)C(CCSC)NS(=O)(=O)c1ccc(C)cc1)CC2 (centres undefined) | i | i
O=C(COC(=O)c1ccccc1C(=O)c1ccc(Cl)cc1)NCCc1ccccc1 | nt | i
CCOC(=O)N1CCN(C(=O)c2ccc3c(c2)N(Cc2ccccc2)CCS3)CC1 | nt | i
CC(C)C(=O)N1CCN(c2ccccc2NC(=O)c2cccc3ccccc23)CC1 | i | -7.3
CC(=O)N(C1=C(Cl)C(=O)c2ccccc2C1=O)C1CCCCC1 | i | -5.7
Cc1ccc(C(=O)OCC(=O)NCc2cccs2)cc1S(=O)(=O)N1CCOCC1 | i | i
CCCCCCCCCCCC(=O)NC1CCS(=O)(=O)C1 (centres undefined) | i | i
N#C/C(C(=O)N1CCCC1)=C1/N=C(N)c2ccccc21 | i | i
CS(=O)(=O)N(CC(=O)Nc1ccccc1C(=O)N1CCCC1)c1ccc2c(c1)OCO2 | i | i
CC(=O)c1cccc(NC(=O)C(OC(=O)c2cccc(S(=O)(=O)N(C)c3ccccc3)c2)c2ccccc2)c1 (centres undefined) | i | -5.5
CCOc1ccc(NC(=S)N(CCOC)C2CCN(C(C)C)CC2)cc1 | i | i
CC1CCc2c(sc3nn[nH]c(=O)c23)C1 (centres undefined) | i | i
Cc1ccc(Cl)cc1N1CCN(Cc2cc3c(cc2O)CCC3)CC1 | i | -6
O=C(Cc1ccccc1)Nc1nccs1 | i | i
Cn1nc(C(F)(F)F)c(/C=N/OC(=O)c2ccccc2Cl)c1SCc1ccccc1Cl | i | -6
O=C(COC(=O)c1cccc(Br)c1)NCCNC(=O)COC(=O)c1cccc(Br)c1 | nt | i
COc1cccc(CNC(=O)N2CCN(c3ccccc3Cl)CC2)c1 | i | i
SMILES | KCNQ2 pot | KCNQ2 inh
COc1ccc(CNC(=O)CCSCc2cccc(Cl)c2)c(OC)c1 | nt | i
C#CCN(C)CC/C=C1\c2ccccc2CSc2ccccc21 | i | -5.99
CCOC(=O)c1c(C)n(C)c2ccc(OCC(O)CNCCc3ccccc3)cc12 (centres undefined) | i | i
Cc1cc(C)cc(N(C(=O)c2csnn2)C(C(=O)NC2CCCC2)c2ccccn2)c1 (centres undefined) | i | i
CSCCC(NC(=O)c1ccccc1Br)C(=O)NCc1ccc(F)cc1 (centres undefined) | i | i
Cn1c(CNc2nc3ccccc3n2CCN2CCCCC2)nc2ccccc21 | nt | i
Cc1nc2ccc(NC(=O)NCc3ccco3)cc2s1 | i | i
CC(OC(=O)CNC(=O)c1ccc2ccccc2c1)C(=O)N(C)C1CCCCC1 (centres undefined) | nt | i
COc1ccc(C2=Nc3ccc(C)cc3C(c3ccccc3)N2CC(=O)NN)cc1 (centres undefined) | i | i
CCOC(=O)c1cnn(-c2ccc(F)cc2)c1N | i | i
N=C1c2ccccc2CN1NC(=O)CC12CC3CC(CC(C3)C1)C2 | 18 | i
COc1ccc(C(CNC(=O)c2oc3cc(C)c(Cl)cc3c2C)N2CCCCC2)cc1 (centres undefined) | i | -5.79
CC1(C)Cc2ccccc2C(CSc2ccccc2C(=O)O)=N1 | i | -6
Cc1cc(C(=O)NC(C)Cc2ccccc2)cc(C)c1[N+](=O)[O-] (centres undefined) | nt | i
COc1ccc(C)cc1NC(=O)c1sc2ncn(CC(=O)N3CCCCC3)c(=O)c2c1C | nt | i
Cc1cc(C)c(C(=O)NNC(=O)c2cccnc2)c(C)c1 | nt | i
Cc1onc(-c2ccccc2)c1CNS(=O)(=O)c1ccc(F)cc1F | nt | i
O=C(Nc1ncccn1)c1ccc(Cl)c([N+](=O)[O-])c1 | i | i
CN(CC1CCOCC1)C(=O)CC1C(=O)NCCN1CC(c1ccccc1)c1ccccc1 (centres undefined) | i | -5.9
O=C(Nc1ccccc1F)Nc1cc(S(=O)(=O)N2CCOCC2)ccc1N1CCCC1 | i | i
COc1ccc(OC)c(NC(=O)c2cc(OC(C)=O)cc(C(=O)Nc3cc(OC)ccc3OC)c2)c1 | i | i
O=C(Nc1ccccc1Cl)c1ccccc1Cl | nt | i
Cc1ccc(C)c(N2CCN(S(=O)(=O)c3ccc4c(c3)NC(=O)CS4)CC2)c1 | nt | i
CC[C@@H]1CC=C[C@H]2[C@H]1C(=O)N(Cc1ccccc1)[C@H]2c1ccoc1 | i | -6.18
O=C(O)Cc1coc2cc3c(cc12)CCC3 | nt | i
CCOC(=O)c1ccc(NC(c2ccc(N(C)C)cc2)P(=O)(OC(C)C)OC(C)C)cc1 (centres undefined) | i | -6.5
